An excerpt weighted towards active compounds, which were near 4.6% of everything screened.
GRIN3A LBD mod: modulators (binders) of human NR3A ligand-binding domain | NR3A LBD differential scanning fluorimetry, Tm shift; 0% = protein alone, 100% = glycine-bound protein | hit rate 2.5% among 340,000 | AID 1259313 | Tm shift relative to glycine control, % at 25 µM;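 active = melting temperature shift of at least 10% of the positive control shift, at one fixed dose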
KLK7 zymogen act: activators of human kallikrein-7 zymogen; activation, % at 7 µM; purified proKLK7, EDANS-DABCYL substrate fluorescence; 100% is mature enzyme control, 0% vehicle; hit rate 0.9% among 370,000;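 active = activation above the mean of all tested compounds plus 3 SD, computed per campaign excluding outliers beyond control limits, cut at about 13% in these data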
Target sequence (P49862 whole entry, looked up): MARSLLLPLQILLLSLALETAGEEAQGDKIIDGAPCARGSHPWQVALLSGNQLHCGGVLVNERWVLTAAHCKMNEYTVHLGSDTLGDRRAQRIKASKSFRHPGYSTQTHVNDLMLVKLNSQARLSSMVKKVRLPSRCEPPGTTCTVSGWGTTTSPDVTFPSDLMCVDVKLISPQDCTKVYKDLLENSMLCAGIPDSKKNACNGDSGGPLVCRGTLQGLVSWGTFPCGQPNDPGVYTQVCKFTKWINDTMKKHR
FAS-TE inh: blocks the thioesterase domain of human fatty acid synthase | inhibition, % at 15 µM | recombinant FAS-TE, OMFH fluorogenic substrate, fluorescence endpoint | P49327 | hit rate 0.67% among 360,000;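 active = compounds whose normalised, plate-corrected inhibition of enzyme fluorescence in the single-dose primary screen is 50% or more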;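 also: 0% = DMSO with enzyme and 100% = substrate without enzyme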
ADAM17 inh: inhibitors of human ADAM17; recombinant ADAM17, EDANS/DABCYL FRET peptide cleavage; inhibition, % at 6.95 µM; hit rate 0.83% among 370,000; AID 720648;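 active = inhibition above the mean of compounds lying between control limits plus 3 SD, set per campaign, cut at about 8.5% in these data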;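 also: 0% = DMSO-only wells as the low control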
ADAM10 inh: inhibitors of human ADAM10 | O14672 | recombinant ADAM10, EDANS/DABCYL FRET peptide cleavage, 3 h | inhibition, % at 7 µM | hit rate 0.62% among 370,000 | AID 720582;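 active = inhibition above a per-campaign cutoff equal to the mean of compounds falling between control-based bounds plus 3 SD, cut at about 20% in these data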;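 also: 0% = DMSO wells while the 100% control is not disclosed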
ADAM10 ctr: counter-screen for ADAM17 exosite inhibitors: inhibitors of human ADAM10; inhibition, % at 6.95 µM; recombinant ADAM10, EDANS/DABCYL FRET peptide cleavage, 3 h; hit rate 47% among 2,900; AID 743256; shares compounds with ADAM17 inh;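 active = mean inhibition over the triplicate runs exceeds the activity threshold set in the earlier primary screen, cut at about 20% in these data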;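 also: 0% = DMSO wells and 100% = marimastat wells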
ADAM17 confirm: confirmation of inhibitors of human ADAM17 | AID 743257 | inhibition, % at 6.95 µM | shares compounds with ADAM17 inh | recombinant ADAM17, EDANS/DABCYL QFRET peptide cleavage | hit rate 65% among 2,900;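 active = mean inhibition across replicates above the hit cutoff set in the primary screen, cut at about 8.5% in these data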;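 also: 0% = DMSO wells and 100% = marimastat wells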
An asterisk follows results filed as active; i = inactive; · = not tested or not shown.

SMILES	GRIN3A LBD mod	KLK7 zymogen act	FAS-TE inh	ADAM17 inh	ADAM10 inh	ADAM10 ctr	ADAM17 confirm
O=C(Cn1nc(-c2ccccc2)c2ccccc2c1=O)Nc1ccc(F)cc1	-4	1	-1	1	9	·	·
Cc1ccc(S(=O)(=O)Nc2cccc3c2O[C@H](CN(C)Cc2ccc(-c4ccccc4)cc2)[C@@H](C)CN([C@H](C)CO)C3=O)cc1	-3	1	47	13*	24*	44*	24*
C=CCC[C@@H](Cc1ccc(F)cc1)C(=O)OC[C@@H](NC(=O)[C@@H](CC=C)CC(=O)N[C@H](CO)Cc1ccccc1)C(C)(C)C	-1	0	10	9.6*	18	35*	18*
COc1ccc(S[C@]2(C(=O)N3CCN(c4ncccn4)CC3)CC(=O)N(c3ccccc3)[C@@H]2c2ccc(OC)cc2)cc1	·	0	·	4	12	·	·
CCOC(=O)N1CCN(C(=O)C[C@H]2C[C@@]3(C(=O)OC)C(=C[C@H](COCc4ccccc4)O[C@@H]3C)N(Cc3ccco3)C2=O)CC1	·	0	·	3	2	·	·
COc1ccccc1NS(=O)(=O)c1cc(NC(=O)c2cccs2)ccc1N1CCCC1	8	-20	27	10*	20	-36	4
CCC(C)NC(=O)CN1C(=O)C2CCCCN2C(=O)c2ccccc21 (stereo not given)	·	1	·	-4	-13	·	·
CCN1C(=O)C(CC(=O)Nc2ccc(Br)cc2)N(CCCc2ccccc2)C1=S (stereo not given)	16*	0	45	9.0*	18	35*	20*
O=C(c1ccccc1)c1ccc(C(=O)N2CCN(c3ccc(O)cc3)CC2)cc1	1	0	1	8.7*	2	-4	1
C#CCNC(=O)C[C@H]1C[C@@]2(C(=O)OC)C(=C[C@H](COCc3ccccc3)O[C@@H]2C)N(Cc2ccccc2)C1=O	·	1	·	-3	-1	·	·
CCC(NC(=O)c1ccc2c(ccn2Cc2cccc(-c3ccc(C(=O)O)cc3)c2)c1)c1ccccc1 (stereo not given)	·	0	·	-3	11	·	·
Cc1cc(NC(=S)Nc2ccc(C)c(Cl)c2)n[nH]1	-6	0	4	6	10	·	·
C=CC[C@@H](CC(=O)N(CCO)Cc1ccccc1)C(=O)N[C@H](COC(=O)[C@@H](CC=C)CC(=O)OC(C)(C)C)Cc1ccccc1	1	0	14	18*	28*	39*	18*
Cc1noc(C)c1NC(=O)Nc1cccc2c1O[C@H](CN(C)S(=O)(=O)c1ccc(F)cc1)[C@@H](C)CN([C@H](C)CO)C2=O	-1	0	0	11*	3	3	2
Cc1cccc(CNC(=S)OC2CCC23CCC(c2ccccc2)CC3)c1 (stereo not given)	·	0	·	0	1	·	·
CS(=O)(=O)N(Cc1ccco1)CC(O)Cn1c2ccccc2c2ccccc21 (stereo not given)	-16	0	11	9.9*	9	4	5
C[C@H](O)[C@@H]1CN2CCc3ccc(N4CCOCC4)cc3[C@@H]2C[C@@H]1N(C)C(=O)c1ccco1	·	0	·	-5	-11	·	·
Cc1cc(C(=O)OCCCN(C)C2CN(Cc3cn(Cc4ccccc4C(F)(F)F)nn3)S(=O)(=O)C2)no1 (stereo not given)	·	-1	·	-3	-1	·	·
O=C(NCC1CCCO1)c1cnn2c1NC(c1ccccc1)CC2C(F)(F)F (stereo not given)	1	0	-6	11*	7	-6	-1
Cc1cc(NC(=O)CSCC(=O)N(c2cccc(Cl)c2)C(C(=O)NC2CCCCC2)c2ccc(O)c(O)c2)no1 (stereo not given)	-1	0	-13	9.5*	8	-2	5
CCS(=O)(=O)N1CCN(Cc2ccccc2OC)CC1	1	0	-10	10*	5	-6	-3
COC(=O)c1cc(-c2cccs2)c(=O)n2c1CCC2	·	6	·	-417	i	·	·
COc1cccc(C(=O)COc2cccc(NC(=O)c3ccco3)c2)c1	-6	-1	13	9.2*	6	7	7
C=CCN1C(=O)[C@@H](CC(=O)NCCCN2CCCC2=O)[C@]2(C(=O)OCC)CCCCC/C=C/12	·	1	·	-1	-1	·	·
COc1ccc(CC(=O)Nc2ccc3c(c2)OC2(CCCC2)O3)c(OC)c1	·	1	16	11*	-3	10	8
